Screening results: PubChem BioAssay, several laboratories
Yp Topo-I inh: inhibitors of Yersinia pestis topoisomerase I; Y. pestis Topo-I cleavage product accumulation, plate reader; activity, % at 10 µM; 0.064% of 360,000 active; in the data active = activity above about 50%, passing the limit was not always enough
PrPC surface inh: cell surface PrPC inhibition, primary TR-FRET screen; P04156; TR-FRET read-out; inhibition, % at 13.8 µM; 0.43% of 370,000 active; in the data active = inhibition above about 24%; also: 0% = median of the test wells and 100% = reference compound wells
CCHF vOTU inh-1: blocks the CCHF virus ovarian tumor domain protease | inhibition, % at 11.5 µM | CCHFV vOTU protease, Pep-AMC fluorescence | 0.55% of 370,000 active | AID 651958; also: 0% = vehicle wells with enzyme and 100% = no enzyme wells
BH1578 lux ind: induces V. cholerae light production without autoinducers; V. cholerae BH1578 lux reporter, luminescence, 6 h; activation, % at 18.7 µM; 0.16% of 350,000 active; AID 588436; in the data active = activation mostly above about 9.7%, no sharp cut-off
CCHF vOTU inh-2: confirmation of CCHF virus vOTU protease inhibitors. inhibition, % at 11.5 µM. 17% of 1,900 active. Recombinant CCHFV vOTU, Pep-AMC fluorescence. AID 686976. shares compounds with CCHF vOTU inh-1
The depositor's hits bear a star; i = inactive; . = no result shown. Rows were chosen to be rich in hits. Some 1.1% of all compounds tested hit in one or more screens of this group. Rule as the data show it, unless noted: active = inhibition above about 30%; inactive = the rest.

SMILES	Yp Topo-I inh	PrPC surface inh	CCHF vOTU inh-1	BH1578 lux ind	CCHF vOTU inh-2
O=C(COC(=O)c1n[nH]c2ccccc12)NC(=O)NCc1ccco1	18.8	4.8	34.9*	-0.2	-11.1
CC(C)c1ccc(C(=O)N2CCOCC2c2cc(C(=O)Nc3ccccc3)no2)cc1 (stereo not drawn)	5.5	-3.7	2.4	-0.4	.
CNCCCOc1ccc(C)cc1Br	-0.5	-1.7	29.7*	3.1	-14.3
Cc1nn(C)cc1C1C(C#N)=C(N)N(c2ccc(F)c([N+](=O)[O-])c2)C2=C1C(=O)CCC2 (stereo not drawn)	-9.5	-12.7	29.8*	-0.2	-4.4
CCc1cc[n+](C2=C([O-])c3ccccc3C(=O)/C2=N\S(=O)(=O)c2cccs2)cc1	1.0	-67.5	105.3*	-2.1	102.6*
CCN(CC)C(=O)CSc1nc(COc2ccccc2)nc2ccccc12	0.2	-5.5	2.3	-0.3	.
Cc1ccc(S(=O)(=O)NCCOc2cc(C)ccc2C)cc1	-3.5	2.5	30.3*	0.0	-8.5
CCNC(=S)N/N=C/c1cccc(C)c1	2.2	6.4	-3.7	-0.1	.
Cc1ccc(OCC(=O)N2CCN(c3nnc(-c4ccccc4)c4ccccc34)CC2)cc1	-1.2	-6.4	9.6	-0.3	.
CNc1ccc(Br)cc(C(=O)/C=C/c2ccc(OC)cc2)c1=O	-6.3	-3.9	36.4*	-0.3	-4.7
CC(=O)NC1(C(F)(F)F)C(=O)Nc2c1c(=O)[nH]c(=O)n2Cc1ccco1 (stereo not drawn)	0.4	5.2	2.2	3.0	.
COc1cccc(/C=N/n2c(C3CCCCC3)n[nH]c2=S)c1O	0.7	3.2	12.0	i	.
COc1ccc(C2CC(=O)Oc3cc(OC)c(OC)c(OC)c32)cc1 (stereo not drawn)	-2.1	-2.3	11.1	i	.
Cc1ccc(S(=O)(=O)/N=C2/NC(=O)/C(=C/c3cc([N+](=O)[O-])ccc3O)S2)cc1	-14.5	-16.4	42.5*	-0.5	10.7
CN1C(=O)C(=Cc2ccc(N3CCCCCC3)o2)C(=O)N(C)C1=S	6.4	0.3	7.7	-0.5	.
Cc1no[n+]([O-])c1COc1cccc(/C=N/Nc2nncn2N)c1	0.9	-3.7	109.2*	-0.5	-14.4
Cc1ccc(Nc2nc(N)c([N+](=O)[O-])c(NCc3ccco3)n2)cc1	-6.0	3.0	7.2	i	.
O=C(CSc1nnnn1C1CC1)N1CCN(c2ccccc2F)CC1	-4.9	1.7	33.0*	i	-2.0
COc1cc(CCNC2=CC(=O)c3ncccc3C2=O)ccc1O	-5.4	-32.4	73.5*	5.6	78.0*
COCCN(C(=O)COC(=O)c1ccccc1Nc1ccccc1)c1c(N)n(Cc2ccccc2)c(=O)[nH]c1=O	20.8	-5.4	17.6	-0.7	.
CN(Cc1nc(-c2ccccc2)no1)C(=O)c1ccc2c(c1)OCO2	3.1	-0.1	-10.5	0.2	.
CN(C)c1ccc2cc(S(=O)(=O)O)cc(O)c2c1	-17.3	-24.7	38.2*	13.0	-93.1
O=C(CCN1CCN(CCO)CC1)Nc1cccc(Br)c1	-5.4	6.9	8.3	-0.7	.
O=C(NC1CCCCC1)c1cc(Cl)nc2ccccc12	6.2	1.9	-1.4	i	.
C[C@@H](NC(=O)c1nc[nH]c1C(=O)N[C@@H](CCCCNC(=O)OC(C)(C)C)C(=O)OC(C)(C)C)c1ccccc1	1.3	21.1	34.7*	-0.7	4.6
SMILES	Yp Topo-I inh	PrPC surface inh	CCHF vOTU inh-1	BH1578 lux ind	CCHF vOTU inh-2
Cc1cc(C(=O)O)ccc1-n1c(C)cc(/C=C(/C#N)C(=O)Nc2ccccc2)c1C	7.4	4.2	33.4*	i	-6.8
Cc1ccc(NS(=O)(=O)c2cccc3cccnc23)c(Br)c1	30.0	7.5	9.9	i	.
COc1cc(/C=N/NC(=S)Nc2cccc(Cl)c2C)ccc1OCC(=O)N1CC(C)OC(C)C1 (stereo not drawn)	14.3	0.0	14.4	-0.2	.
CC(C)CN(C(=O)COC(=O)c1cccn1C)c1c(N)n(Cc2ccccc2)c(=O)[nH]c1=O	-1.1	-4.8	4.6	0.7	.
COc1ccc(NC(=S)N(CCc2c(C)[nH]c3ccc(C)cc23)Cc2cccs2)cc1	-2.5	-7.0	-2.0	-0.2	.
CC1=NN(c2ccc(Cl)c(C(=O)O)c2)C(=O)C1	-0.3	-4.3	16.0	-0.3	.
Cc1cc(OCc2cc(C(=O)N(C)Cc3nonc3C)no2)cc(C)c1Cl	21.0	4.1	31.2*	-0.2	1.3
O=C(COc1ncnc2ccccc12)Nc1cccc(S(=O)(=O)N2CCOCC2)c1	-4.0	6.7	14.1	-0.2	.
Cc1cc(=O)n(C)c2ccccc12	0.1	8.7	0.2	-0.2	.
COc1cc(/C=N/n2nnnc2N)ccc1OCc1c(C)no[n+]1[O-]	-2.3	-8.8	-5.2	-0.2	.
C=CCC[C@@H](CCCCC)OC(=O)/C=C/[C@H](O)[C@@H](O)C[C@H](O)CC=C	.	-4.5	34.3*	.	18.1
Cc1nc(N2CCOCC2)nc(OCCN2CCOCC2)c1[N+](=O)[O-]	-5.1	-0.5	8.6	i	.
NS(=O)(=O)c1ccc(N=Nc2ccc(=O)[nH]c2O)cc1	-2.5	-58.4	32.4*	-2.2	20.5
COc1ccc(S(=O)(=O)N2CCN(CCC(=O)Nc3ccc(F)cc3)CC2)cc1	-2.0	5.4	12.4	i	.
COc1ccc(C2C(C(=O)N3CCCC3)c3cc(OC)c(OC)cc3C(=O)N2C)cc1OC (stereo not drawn)	-3.3	2.4	30.8*	-0.4	-23.0
COCCNC(=O)NC12CC3(C)CC(C)(CC(C)(C3)C1)C2	-2.1	7.6	35.0*	i	-4.2
C[n+]1cccc2c(Br)ccc([O-])c21	-2.3	-29.6	102.7*	1.2	41.6*
COc1ccccc1C(=O)N1C(CC(=O)Nc2cc(Cl)ccc2C)C(=O)NC2CCCCC21 (stereo not drawn)	7.0	0.5	3.8	0.1	.
CC(C)(C)OC(=O)NCCCC[C@H](NC(=O)c1[nH]cnc1C(=O)N[C@@H](Cc1ccccc1)C(=O)OCc1ccccc1)C(=O)OC(C)(C)C	38.0	3.3	31.2*	-0.4	12.6
Cc1cc(C(=O)Nc2ccc(N3CCOCC3)cc2)c2ccccc2n1	4.1	-8.4	-1.3	i	.
Cc1ccc(-n2c(-c3cnccn3)n[nH]c2=S)cc1	-1.2	-1.0	29.6*	i	-9.8
O=C(N/N=C/c1cccs1)c1cccc(NC(=O)c2ccc(Cl)cc2)c1	.	-7.4	45.6*	.	5.2
O=C(Oc1ccc(C(=S)N2CCCCC2)cc1)c1ccccc1F	1.3	-1.6	-8.6	-0.2	.
O=C(O)CSc1cc(NS(=O)(=O)c2cccc([N+](=O)[O-])c2)c2ccccc2c1O	-10.8	-27.1	108.4*	-0.2	98.6*
Cn1c(CCNC(=O)C2CCCCC2)nc2cc([N+](=O)[O-])ccc21	-1.6	-15.8	-8.5	2.8	.
